Bioassay records deposited in PubChem by National Center for Advancing Translational Sciences (NCATS).
Hits are enriched below; roughly 2.5% of the tested compounds scored in any of these assays.
L3MBTL1 inh: blocks human L3MBTL1; AlphaScreen L3MBTL1–H3K9me1 peptide binding; actives 0.66% (n = 230,000); Potency, µM (series often up to 57.1 µM), inactives show at the highest dose activity, negative = inhibition, most hits filed as inhibitors; AID 485360; note: % is set by controls: 0 for no effect and ±100 for the full control effect; nearly all actives have a fitted effect of over 60% in size
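L3MBTL1 (50 nM) pre-complexed 30 min with biotinylated H3(1-15)K9me1 peptide (75 nM), then compounds added for 30 min at room temperature; AlphaScreen streptavidin donor/nickel chelate acceptor beads (10 ug/mL final) read after 30 min dark incubation.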
POLK inh: DNA polymerase kappa (human) inhibition; Potency, µM (series often up to 107 µM), without a hit: at the top dose activity, negative = inhibition, hits mostly inhibitors; purified Pol kappa, fluorescent DNA synthesis assay, 10 min; AID 588579; actives 0.53% (n = 400,000); Q9UBT6; note: % is set by controls: 0 for no effect and ±100 for the full control effect
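50 nM final substrate added after 15 min RT preincubation of 10 nM Pol kappa with compound; fluorescence read at 0 and 10 min.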
WRN inhibitor: inhibitors of human WRN helicase | Q14191 | Potency, µM (titrated, usually from 114 µM), inactives show at the top dose activity change, negative = inhibition, usual class: inhibitors | actives 0.46% (n = 360,000) | WRN helicase unwinding, fluorescent forked duplex, kinetic | AID 651768; note: % is set by controls: 0 for no effect and ±100 for the full control effect; nearly all actives have a fitted effect of over 55% in size
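Fluorescence dequenching readout, ex 525 nm/em 598 nm, kinetic mode: forked duplex DNA (100 nM final) with adjacent fluorophore and quencher unwound by WRN (20 nM final) with 2 mM ATP. Compound preincubation 15 min, room temperature.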
POLH inh: inhibitors of human DNA polymerase eta. Q9Y253. AID 588591. recombinant Pol eta, fluorescent DNA replication assay. Potency, µM (titrated, usually from 114 µM), for inactives: top-dose activity change, negative = inhibition, actives largely listed as inhibitors. actives 1.2% (n = 390,000); note: % is set by controls: 0 for no effect and ±100 for the full control effect
Target sequence (Q9Y253 whole entry, looked up): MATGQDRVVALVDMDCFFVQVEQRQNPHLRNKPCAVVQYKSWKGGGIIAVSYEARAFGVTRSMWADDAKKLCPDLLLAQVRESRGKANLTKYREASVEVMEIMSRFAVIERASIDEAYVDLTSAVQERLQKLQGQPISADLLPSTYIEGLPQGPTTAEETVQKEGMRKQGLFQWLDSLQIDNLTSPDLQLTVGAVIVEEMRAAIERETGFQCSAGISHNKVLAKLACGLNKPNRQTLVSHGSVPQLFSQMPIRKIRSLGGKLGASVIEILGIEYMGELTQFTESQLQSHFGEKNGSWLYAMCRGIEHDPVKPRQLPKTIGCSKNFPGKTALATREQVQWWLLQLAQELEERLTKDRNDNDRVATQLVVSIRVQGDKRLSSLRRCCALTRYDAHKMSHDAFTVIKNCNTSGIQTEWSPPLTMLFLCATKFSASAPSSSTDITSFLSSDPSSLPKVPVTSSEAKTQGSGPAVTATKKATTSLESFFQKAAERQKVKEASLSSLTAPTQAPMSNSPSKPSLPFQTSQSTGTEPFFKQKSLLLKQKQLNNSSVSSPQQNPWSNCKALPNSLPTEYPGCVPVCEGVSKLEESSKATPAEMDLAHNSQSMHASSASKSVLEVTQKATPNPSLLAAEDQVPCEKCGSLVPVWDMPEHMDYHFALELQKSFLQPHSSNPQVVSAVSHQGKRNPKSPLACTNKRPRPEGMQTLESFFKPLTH
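Fluorescent replication assay: 50 nM final substrate added after a 15 min room-temperature compound preincubation with 10 nM enzyme. Signal taken at 0 min and again at 10 min.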
Pol iota inh: blocks human DNA polymerase iota activity; actives 1% (n = 390,000); AID 588590; Potency, µM (doses to about 115 µM), inactives show top-dose activity, negative = inhibition, usual class: inhibitors; Pol iota fluorescent replication assay, 10 min; Q9UNA4
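Fluorescent replication assay read twice, at 0 min and 10 min after adding 50 nM (final) substrate. Enzyme (10 nM) and compounds were first incubated 15 min at room temperature; enzyme-free buffer wells were negative controls.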
POLB inh: DNA polymerase beta (human) inhibition; P06746; Pol beta primer extension/strand displacement, fluorescence kinetic; Potency, µM (titrated, usually from 114 µM), inactives show at the top dose activity change, negative = inhibition, actives largely listed as inhibitors; actives 1.3% (n = 340,000); AID 485314; note: % is set by controls: 0 for no effect and ±100 for the full control effect
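Curves were derived by four-parameter Hill fits of normalized qHTS data. The kinetic fluorescent primer-extension read was taken at 0 and 10 min after 50 nM substrate, following a 15 min room-temperature preincubation of 10 nM enzyme with compounds.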
Numbers without * were called inactive; ? = inconclusive; . = no result given; ! = repeats disagree; [ ] = another dose, or the depositor's remark. Calls come from the whole dose curve; as a rule, active = well fitted curve in the direction sought with a large enough effect; inconclusive = small, poorly fitted or top-dose-only effect, or another doubt; inactive = no such curve, though single readings can be large; an effect the other way counts as inactive or inconclusive. Potency is the fitted concentration of half-maximal effect.

SMILES	L3MBTL1 inh	POLK inh	WRN inhibitor	POLH inh	Pol iota inh	POLB inh
CC1[C@H]2Cc3ccc(O)cc3[C@]1(C)CCN2C (stereo partly drawn)	.	0%	0%	-2%	-5%	.
CCCCn1c(O)c(/C=N/NC(=O)c2ccncc2)c(=O)[nH]c1=S	-23%	-4%	32µM*	?	92%	?
CCCCC/C=C\C/C=C\C/C=C\C/C=C\CCCC(=O)NCCCC(=O)O	.	14µM*	.	.	.	.
COCCCn1c(N)c(C(=O)OCCOC)c2nc3ccccc3nc21	.	-6%	-7%	-4%	36%	1%
CN(C)c1c([N+](=O)[O-])cc(N2C(=O)C=CC2=O)cc1[N+](=O)[O-]	.	-37%	35µM*	-17%	?	.
CC(=O)C1CCC2C3CCC4CC(C)(O)CCC4(C)C3CCC12C (stereo not drawn)	.	13%[60.1 µM]	.	.	.	.
COc1cc(CN2CC(C)OC(C)C2)cc(OC)c1 (stereo not drawn)	.	-23%	-8%	-5%	?	.
Cc1c(C(c2ccc(F)cc2)c2c(O)c3ccccc3oc2=O)c(=O)n(-c2ccccc2)n1C (stereo not drawn)	13%	-9%	-1%	-16%	-19%	0%
ClCCN(CCCl)c1ccc(/C=C/c2sc3ccccc3[n+]2CCCCI)cc1	.	28µM*	.	.	89µM*	.
CCOC(=O)c1c(NS(=O)(=O)c2ccccc2)n(CCCOC)c2nc3ccccc3nc12	5%	-22%	-30%	?	1.1µM*	1%
O=C(Nc1ccc(Br)cc1C(=O)O)c1ccc2c(c1)C(=O)N(Cc1ccccc1)C2=O	.	-7%	?	28µM*	72%	15%
CN1CCC2=C[C@H](O)[C@@H]3OC(=O)c4cc5c(cc4[C@H]3[C@H]21)OCO5	.	-5%[12 µM]	.	.	.	.
C=CCN1C(=O)NC(=O)/C(=C/C=C/c2ccccc2)C1=O	.	-4%	?	-13%	69%	-11%
COc1ccc(N=Cc2c(O)n(-c3ccc(C)cc3)c(=O)[nH]c2=O)cc1	11%	0%	0%	0%	-12%	99%
CCCCCl	.	-1%[60.1 µM]	.	.	.	.
C=C1C(=O)O[C@H]2[C@H]1[C@H](OC(=O)CC(=O)O[C@@H]1C[C@@H](C)[C@@H]3C=CC(=O)[C@@]3(C)[C@H]3OC(=O)C(=C)[C@H]13)C[C@@H](C)[C@H]1C=CC(=O)[C@]12C	.	79µM*	?	20µM*	50µM*	50µM*
CNc1cc(Cl)c2nonc2c1[N+](=O)[O-]	0%	-25%	?	-13%	10µM*	89µM*
[Cl][In]([Cl])[Cl]	.	3%[60.1 µM]	.	.	18µM*	.
C=CCN1C(=O)/C(=C\c2ccc(N3CCOCC3)o2)C(=O)NC1=S	-7%	-11%	-25%	28µM*	?	-2%
CC(C)c1ccc(N2C(=O)NC(=O)/C(=C/c3cnc(-c4ccccc4)nc3)C2=O)cc1	-14%	-11%	50µM*	-2%	2%	8%
Cc1ccc(CCNC(=O)Cn2nc(C)c3c(C)n(-c4ccc(C)cc4)nc3c2=O)cc1	.	-2%	.	?	-7%	79µM*
N#CCCn1cc(C(=O)Nc2ccccc2Br)c(-c2ccc([N+](=O)[O-])cc2)n1	4%	-14%	-1%	-10%	71%	30%
CN1CC[C@@H]2CN3CCc4cccc(c43)[C@H]2C1	.	-14%[19.4 µM]	.	.	.	.
O=c1c2ccccc2nc(-c2ccccc2)n1-c1ccccc1	1%	-3%	-3%	2%	1%	-2%
CCCCN1C(=O)NC(=O)/C(=C/c2cnc(SC)nc2)C1=O	-1%	-9%	40µM*	2%	-4%	-2%
SMILES	L3MBTL1 inh	POLK inh	WRN inhibitor	POLH inh	Pol iota inh	POLB inh
CCOP(=O)(C1=C(O)C(=O)C(C(C)(C)C)=CC1=O)c1ccccc1 (stereo not drawn)	.	-8%	?	-5%	32µM*	-11%
O=C1NC(=O)N(CCc2ccc(F)cc2)C(=O)/C1=C\C=C\c1ccccc1	.	-11%	-18%	-11%	3.2µM*	-1%
O=c1[nH]c(=O)n(Cc2ccco2)c(O)c1/C=N/N1CCCCCC1	-12%	-17%	-8%	-3%	142%	3%
Cc1ccc(/C=C2\C(=O)NC(=O)N(Cc3ccccc3Cl)C2=O)o1	-25%	?	?	79µM*	25µM*	?
C#C[C@]1(O)CC[C@H]2[C@@H]3CCC4=Cc5nc6nc7ccccc7n6cc5C[C@]4(C)[C@H]3CC[C@@]21C	15%	-24%	-18%	-21%	?	.
CCOC(=O)C1(CCOc2ccccc2)CCN(C(C)CSC)CC1 (stereo not drawn)	-4%	-9%	-7%	0%	14%	6%
CCCOC(=O)c1c(C)oc2c1cc(NS(=O)(=O)c1ccc(OCC)cc1)c1ccccc12	.	-6%	.	-6%	44%	0%
N#Cc1c(/N=C/c2c(O)n(Cc3ccco3)c(=O)[nH]c2=O)sc2c1CCCC2	14µM*	22µM*	56µM*	14µM*	10µM*	32µM*
O=C1NC(=O)C(=Cc2ccc3c(c2)OCO3)C(=O)N1	2%	.	.	.	.	1%
C=C1C(=O)OC2CC(C)C3C=CC(=O)C3(C)C(O)C12 (stereo not drawn)	.	-4%	-31%	?	?	.
C=CCN1C(=O)NC(=O)/C(=C/c2ccc(OC)c(COc3ccc(NC(C)=O)cc3)c2)C1=O	2%	11%	45µM*	?	5%	20%
CSc1ncc(/C=C2/C(=O)NC(=O)N(c3ccc(C(C)C)cc3)C2=O)cn1	4%	-1%	50µM*	-6%	4%	-14%
O=C1CC[C@]2(O)[C@H]3Cc4ccc(O)c5c4[C@@]2(CCN3CC2CC2)[C@@H]1O5	.	-3%[12 µM]	.	.	.	.
CCC(C)N1C(=O)/C(=C\c2cc3c4c(c2)CCCN4CCC3)C(=O)NC1=S (stereo not drawn)	-26%	-34%	?	?	?	45µM*
CN(C)c1ccc(/C=C/C=C2/C(=O)NC(=O)N(c3ccccc3)C2=O)cc1	?	-24%	18µM*	?	?	1%
OCCNc1c2c(nc3ccccc13)CCCC2	-1%	9%	10%	-8%	1%	25%
CCCCNC(=O)c1c(N)n(CCCOC)c2nc3ccccc3nc12	.	-18%	-8%	-7%	2.5µM*	18%
CN1C(=O)NC(=O)/C(=C\C=C\c2ccccc2[N+](=O)[O-])C1=O	-1%	-11%	-1%	?	14µM*	-1%
CC1CCN(S(=O)(=O)c2ccc(NN=C(C#N)C#N)cc2)CC1	.	.	.	.	.	-1%
CCCCC/C=C\C/C=C\C/C=C\C/C=C\CCCC(=O)NCC(=O)O	.	7.5µM*!	.	0.5µM*	2.2µM*	1.4µM*
COCCCNC(=O)c1c(NC(=O)c2ccco2)n(Cc2ccccc2)c2nc3ccccc3nc12	.	-27%	?	?	3.2µM*	10%
